Assay results published in PubChem BioAssay (NCATS).
Where “and” joins values, the source holds several entries; their conditions need not be identical. Identical values can stand only once. Inconclusive results are not listed. Values without a mark were called inactive. Calls of active or inactive are those of the source. Calls come from the whole dose curve; as a rule, active = well fitted cell-killing curve with a large enough effect; inconclusive = small, poorly fitted or top-dose-only effect, or effect the other way; inactive = no such curve, though single readings can be large or run the other way.

Assay: Viability qHTS for spleen associated tyrosine kinase inhibitor (SYKi) naive MV4-11 cells (AID 1963823); note: nearly all actives have a fitted effect of over 40% in size
Conditions: MV4-11 AML viability, CellTiter-Glo luminescence, 72 h; series mostly up to 45 µM; viability (% of control): at the top concentration
From the text: Department of Medicine, Hematology/Oncology
University Hospital Frankfurt, Germany.
Trials have shown promising clinical activity of the selective SYK inhibitor entospletinib in patients with high expressing HOXA9/MEIS1 acute leukemias. As the development of resistance mechanisms is a common problem in the use of targeted drugs, we performed a chemical library screen to identify drug sensitivities in SYK inhibitor resistant AML cells. […] Glucocorticoids are potent immunosuppressants which work in part by inhibiting the transcription of cytokine genes.
Described herein is a viability screen to look for activity in the SYK inhibitor naive cell line against four NCATS compound libraries (MIPE 5.0, NPC, NPACT, and Kinase) totaling 11372 compounds. Active hits were reacquired for confirmation and further secondary assay testing.
SEQUENCE No. (e.g., 1, 2, 3, etc.); […] (e.g., Cells, Incubation, Reagent, etc.); VALUE; DESCRIPTION.
1; Media; 2uL; white, solid-bottom Corning assay plate.
2; Compounds; 23nL; Echo acoustic dispenser.
3; Cell; 5uL; 500 cells per well.
4: Incubation; 72hr; 37 C, 5% CO2, 95% humidity.
5; Reagent; 3uL; CellTiter-Glo reagent (Promega).
6; Incubation; 10min; room temperature.
7; Detection; Luminescence; ViewLux plate reader (PerkinElmer).
NOTES (numbers refer to Sequence numbers above
1. Quantitative high-throughput screening (qHTS) of small molecule compounds was conducted on naive SYKi MV4-11 cell line.
2. Twenty-three nanoliter of small molecule compounds were added to each assay plates using the Echo acoustic dispenser (Beckman Coulter).
3. Cells were seeded into the assay plates at a final density of 500 cells in 5uL of media per well using the Multi-drop Combi dispenser.
4. Plates were covered with stainless steel gasketed lids and incubated for 72 hours at standard cell culture conditions.
5. Viability was assessed by adding 3uL of CellTiter-Glo detection reagent (Promega).
6. Plates were covered with gasket lids and incubated for 10 minutes at room temperature.
7. Luminescence was measured on a ViewLux plate reader (PerkinElmer).
Potency is the fitted concentration of half-maximal effect.

Compound | viability (% of control) | Potency
C=C(CO)C(=O)O[C@H]1C/C(C)=C/CC/C(CO)=C/[C@H]2OC(=O)C(=C)[C@H]12 | 84.4% | –
CN1C(=O)COc2c(C(=O)NC3CN4CCC3CC4)cc(Cl)cc21 (stereo not given) | 63.1% | –
CN1C(=O)[C@@H](Cc2c[nH]c3ccccc23)N=C(c2ccccc2F)c2ccccc21 | – | 20.6 µM (active)
O=C(O)CNC(=O)c1c(O)c2ccccc2n(Cc2ccccc2)c1=O | 95.4% | –
C[C@H]1CCC[C@H](O)CCC/C=C/c2cc(O)cc(O)c2C(=O)O1 | – | 7.31 µM (active)
CO[C@H]1CCC(O[C@H]2C[C@H]([C@]3(C)CC[C@]4(C[C@H](O)[C@@H](C)[C@@H]([C@@H](C)/C=C(\C)C(=O)[C@H](C)C[C@H](C)C(=O)O)O4)O3)O[C@]3(O[C@@H]([C@H]4O[C@@](O)(CO)[C@H](C)C[C@@H]4C)C[C@@H]3C)[C@@H]2C)O[C@@H]1C (stereo not given in full) | – | 0.166 µM (active)
C/C=C(/C)C(=O)O[C@H]1C(C)=C2[C@H]([C@@H]1OC(=O)CCCCCCC)[C@@](C)(OC(C)=O)C[C@H](OC(=O)CCC)[C@@]1(O)[C@H]2OC(=O)[C@@]1(C)O | – | 25.9 nM (active) and 20.9 nM (active)
COC(=O)C12C(=O)C(C)(O)C(=O)C1(C)C(C)=CC1C34CCC(OC3=O)C(C)(C)C4CCC12C (stereo not given) | 75.9% [at 17.3 µM] | –
CC(C)(C)c1cc(C=C(C#N)C#N)cc(Br)c1O | – | 16.6 µM (active)
CCC1(c2ccc(N)cc2)CCC(=O)NC1=O (stereo not given) | 111% | –
C[C@H]1O[C@@H](O[C@H]2C[C@@H](O)[C@]3(CO)C4C(CC[C@]3(O)C2)[C@@]2(O)CC[C@H](C3=CC(=O)OC3)[C@@]2(C)C[C@H]4O)[C@@H](O)[C@@H](O)[C@H]1O (stereo not given in full) | – | 0.172 µM (active)
CC[C@H]1C[C@@H]2CC[C@@H](O2)[C@@H](C)C(=O)O[C@H](CC)C[C@H]2CC[C@H](O2)[C@H](C)C(=O)O[C@@H](C)C[C@@H]2CC[C@@H](O2)[C@@H](C)C(=O)O[C@H](CC)C[C@H]2CC[C@H](O2)[C@H](C)C(=O)O1 | – | 0.0122 µM (active)
CCC(=O)O[C@@H]1C=C2CCC3C(CCC4(C)C3CC[C@@H]4OC(=O)CC)C2CC1 (stereo not given in full) | 65.2% | –
ClC1=C(Cl)C2(Cl)C(CBr)CC1(Cl)C2(Cl)Cl (stereo not given) | 93.8% | –
C=C(C)[C@@H]1CCC(C)=C[C@H]1c1c(O)cc(CCCCC)cc1O | – | 20.9 µM (active)
CCN(Cc1ccc(Cl)nc1)/C(=C/[N+](=O)[O-])NC | 84.8% | –
COC[C@H]1OC(=O)c2coc3c2[C@@]1(C)C1=C(C3=O)C2CCC(=O)[C@@]2(C)C[C@H]1OC(C)=O (stereo not given in full) | – | 14.6 µM (active) and 3.32 µM (active)
CN1C2CCC1CC(OC(=O)N1Cc3ccccc3NC1=O)C2 (stereo not given) | 103% | –
FC(F)(F)c1cccc(C2=CCN(CCc3ccc4ccccc4c3)CC2)c1 | 79.7% | –
Oc1ccc2[nH]cc(CCCCN3CC=C(c4ccccc4)CC3)c2c1 | – | 8.41 µM (active)

Compound | viability (% of control) | Potency
COC1C(O)C(OC2CCC3(C=O)C(CCC4C3CCC3(C)C(C5=CC(=O)OC5)CCC43O)C2)OC(C)C1OC1OC(CO)C(O)C(O)C1O (stereo not given) | – | 0.153 µM (active)
C[C@H](N)C(=O)c1ccccc1 | 94.3% [at 155 µM] | –
Oc1ccc2c3c1O[C@H]1[C@H](N(CCCl)CCCl)CC[C@@]4(O)[C@@H](C2)N(CC2CC2)CC[C@]314 | 89.3% [at 9.25 µM] | –
COc1cc(C[C@@H](C)N)c(OC)cc1Br | 76.5% [at 91.9 µM] | –
CC(CC(C(N)=O)(c1ccccc1)c1ccccc1)N(C)C (stereo not given) | 84.5% | –
COC1CC(O[C@H]2CC[C@@]3(C)C(=CCC4C3C(O)[C@@H](O)[C@]3(C)[C@@H](C(C)=O)CC[C@]43O)C2)OC(C)C1OC1CC(OC)C(OC2OC(C)C(O)C(O)C2O)C(C)O1 (stereo not given in full) | 67.1% [at 9.25 µM] | –
O=C(Oc1ccc([N+](=O)[O-])cc1)N1CCC(C(O)(c2ccc3c(c2)OCO3)c2ccc3c(c2)OCO3)CC1 | 49.7% | –
Cc1c(N)nc([C@H](CC(N)=O)NC[C@@H](N)C(N)=O)nc1C(=O)N[C@H](C(=O)N[C@@H](C)[C@H](O)[C@@H](C)C(=O)N[C@@H](C(=O)NCCc1nc(-c2nc(C(=O)NCCC[S+](C)C)cs2)cs1)[C@@H](C)O)C(O[C@H]1O[C@H](CO)[C@H](O)[C@@H](O)[C@H]1O[C@H]1O[C@H](CO)[C@@H](O)[C@H](OC(N)=O)[C@@H]1O)c1cnc[nH]1 (stereo not given in full) | 63.4% [at 17.3 µM] | –
C=C1C(=O)CC2OC2(C)CC2OC(=O)C(=C)C2C(O)C1OC(=O)/C(C)=C\C (stereo not given) | – | 0.508 µM (active)
CC(C)(C)NCC(O)c1cc(Cl)c(N)c(C(F)(F)F)c1 (stereo not given) | 75.5% | –
CCC1(c2ccccc2)CCC(=O)NC1=O (stereo not given) | – | 21.1 µM (active)
C=CCN1C[C@H](C)N([C@H](c2ccc(C(=O)N(CC)CC)cc2)c2cccc(OC)c2)C[C@H]1C | – | inactive
CC[C@H]1C[C@H]2[C@@H]3CCC4=CC(=O)CC[C@@H]4[C@H]3CC[C@]2(C)[C@H]1O | – | 18.8 µM (active)
COc1cc(O)c2c(c1)CCC[C@@H](O)[C@H](O)C(=O)/C=C\C[C@H](C)OC2=O | – | 1.8 µM (active)
CC(C)(C)OC(=O)c1ncn2c1[C@@H]1CCCN1C(=O)c1c(Br)cccc1-2 | 62.9% | –
C[C@H]1O[C@@H](O[C@H]2CC[C@]3(C=O)C4CC[C@]5(C)[C@@H](C6=CC(=O)OC6)CC[C@]5(O)[C@@H]4CC[C@]3(O)C2)C[C@@H](O)[C@@H]1O (stereo not given in full) | – | 0.0563 µM (active)
COc1cc2c(cc1F)C(c1ccccc1Cl)=Nc1c(n[nH]c1C)N2 | – | 0.517 µM (active)
C=C(CO)C(=O)O[C@H]1CC(=C)[C@@H]2C[C@H](O)C(=C)[C@@H]2[C@H]2OC(=O)C(=C)[C@@H]21 | – | 1.8 µM (active)
Cc1cccc(NC(=O)N[C@H]2CN(C)c3ccccc3C(c3ccccc3)=N2)c1 | – | 25.9 µM (active)
C[C@]12CC[C@H](O)C[C@H]1CC[C@@H]1[C@@H]2[C@H](O)C[C@]2(C)[C@@H](c3ccc(=O)oc3)CC[C@]12O | – | 0.0184 µM (active)
